# Laboratory results as given in PubChem BioAssay (NCATS).
# Several values for one entry are separate records, joined by “and”; a condition that tells them apart may be missing. Equal entries are not always repeated. Records with an inconclusive call do not appear. A call without a number means that no potency is given here. A number with no mark means an inactive call. Activity calls are given as the source filed them. Calls follow the shape of the dose curve; as a rule, active = well fitted curve in the direction sought with a large enough effect; inconclusive = small, poorly fitted or top-dose-only effect, or another doubt; inactive = no such curve, though single readings can be large; an effect the other way counts as inactive or inconclusive.
# Experiments:
# [1] = biological target: N-terminal Xaa-Pro-Lys N-methyltransferase 1 (Homo sapiens) (UniProt Q9BV86); assay: qHTS Assay for Inhibitors of N-terminal methyltransferase 1 (NTMT1): LOPAC validation of the NTMT1 SAHH-coupled ThioGlo3 Assay (AID 1347143);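 also: SAH from peptide methylation measured as thiol fluorescence via SAHH coupling and ThioGlo3; nearly all actives have a fitted effect of over 70% in size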; also: potency is read from the fitted curve at half-maximal effect
# How it was run: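 Steps: dispense 125nM NTMT1; pin-transfer test compounds at several concentrations, with 1uM RCC1-6 peptide as control; incubate 1 min; start with reagent holding 100uM SAM, 10uM SAHH, 15uM ThioGlo3; read at 0 and 30 min.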
# [2] = tested on: Zika virus NS2B-NS3 protease (unlinked); assay: Optimization of GU AMC qHTS for Zika virus inhibitors: Unlinked NS2B-NS3 protease assay (AID 1347151); also: nearly all actives have a fitted effect of over 80% in size; also: potency is read from the fitted curve at half-maximal effect
# How it was run: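 In this qHTS, compounds acted on 25 nM unlinked Zika NS2B–NS3 in pH 8.0 Tris/Tween buffer. Cleavage of an AMC peptide ran 15 min at room temperature, to about 20% conversion.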
# [3] = tested on: Zika virus NS2B-NS3 protease; assay: Primary screen GU AMC qHTS for Zika virus inhibitors (AID 1347154); also: nearly all actives have a fitted effect of over 70% in size; also: potency is read from the fitted curve at half-maximal effect
# How it was run: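 Unlinked Zika NS2B hydrophilic domain–NS3 protease complex at 25 nM in 10 mM Tris-HCl pH 8.0, 0.01% Tween 20, with an AMC peptide substrate. Fluorescence change (340/450 nm) over 15 min at room temperature, normalized to controls, fitted to 4-parameter Hill.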
# [4] = tested on: Zika virus NS2B-NS3 protease (unlinked complex); assay: Primary screen GU Rhodamine qHTS for Zika virus inhibitors: Unlinked NS2B-NS3 protease assay (AID 1347159); also: nearly all actives have a fitted effect of over 60% in size; also: potency is read from the fitted curve at half-maximal effect
# How it was run: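 Enzyme 25 nM in Tris-HCl pH 8.0 + 0.01% Tween 20; compounds up to 114 microM, 15 min RT dark; + Rhod110 substrate 1.5 microM; read t0 and 15 min; delta fluorescence → % inhibition → 4-parameter Hill fit.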
# [5] = tested on: Zika virus NS2B-NS3 protease (linked construct); assay: Primary screen NINDS Rhodamine qHTS for Zika virus inhibitors (AID 1347160); also: nearly all actives have a fitted effect of over 55% in size; also: potency is read from the fitted curve at half-maximal effect
# How it was run: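 Enzyme (25 nM, linked NS2B-NS3) was preincubated 15 min with compound in 10 mM Tris-HCl pH 8.0, 0.01% Tween 20. Rhodamine110 substrate (1.5 microM) was then added and fluorescence read at start and after 15 min.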
# [6] = Confirmatory screen NINDS Rhodamine qHTS for Zika virus inhibitors (AID 1347161); also: nearly all actives have a fitted effect of over 60% in size; also: potency is read from the fitted curve at half-maximal effect
# How it was run: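 Purified linked NS2B-NS3 protease (NS2B hydrophilic domain joined to NS3 protease by flexible linker), 25 nM in 10 mM Tris-HCl pH 8.0, 0.01% Tween 20. Compounds titrated, 15 min preincubation at room temperature; 1.5 microM Rhodamine110 substrate, FITC fluorescence change over 15 min.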
# [7] = tested on: Zika virus NS2B-NS3 protease (linked); assay: 384 well plate NINDS AMC confirmatory qHTS for Zika virus inhibitors (AID 1347163); settings: Recombinant NS2B-NS3 protease, Ac-VKTGKR-AMC fluorescence; also: potency is read from the fitted curve at half-maximal effect; nearly all actives have a fitted effect of over 50% in size
# How it was run: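 Fluorescence at 355/460 nm was read after 25 minutes of cleavage of 30 microM Ac-VKTGKR-AMC at room temperature, in the dark. Before substrate addition, compounds (up to 1 mM final) sat ~15 minutes with 5, 30 or 60 nM linked protease. Signals were normalized to no-enzyme and no-inhibitor wells.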
# [8] = tested on: Zika virus NS2B-NS3 protease (linked construct); assay: 384 well plate NINDS Rhodamine confirmatory qHTS for Zika virus inhibitors (AID 1347164); also: nearly all actives have a fitted effect of over 65% in size; also: potency is read from the fitted curve at half-maximal effect
# How it was run: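 Cleavage of Ac-LKRR-Rhodamine 110 (10 microM final) by linked protease (final 5, 30 or 60 nM) was followed as fluorescence at 485/538 nm after 25 min, room temperature, dark. Compounds preincubated ~15 min.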
# [9] = tested on: Zika virus NS2B-NS3 protease (linked construct); assay: Confirmatory screen NINDS AMC qHTS for Zika virus inhibitors (AID 1347152); also: potency is read from the fitted curve at half-maximal effect; nearly all actives have a fitted effect of over 70% in size
# How it was run: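 Concentration-response confirmation used the NINDS linked protease (NS2B hydrophilic domain joined to NS3 protease domain), 1 nM, with a 15-min compound preincubation. Substrate, Nle-KRR-AMC at 10 microM, was read by UV fluorescence before and after 15 min.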
# [10] = tested on: Zika virus NS2B-NS3 protease (unlinked complex); assay: Confirmatory screen GU AMC qHTS for Zika virus inhibitors (AID 1347153);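 also: enzyme at 25 nM with substrate at 10 µM below its Km of 18.3 µM; potency is read from the fitted curve at half-maximal effect; nearly all actives have a fitted effect of over 70% in size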
# How it was run: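 Fluorescence change (ex 340/em 450 nm) over 15 min, ~20% substrate conversion, normalized to no-inhibitor and no-enzyme controls, then Hill-fitted. Unlinked protease at 25 nM; AMC peptide 10 µM.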
# [11] = Confirmatory screen GU Rhodamine qHTS for Zika virus inhibitors qHTS (AID 1347157); settings: purified enzyme assay, Rhodamine110 substrate fluorescence, 15 min
# How it was run: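 Compounds, tested up to 114 microM, were incubated for 15 minutes with 25 nM unlinked NS2B-NS3 protease at pH 8.0. Cleavage of 1.5 microM Rhodamine110 substrate was then followed by fluorescence for 15 minutes.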
# [12] = Vero cells viability qHTS for Zika virus inhibitors (AID 1347167)
# How it was run: (§1)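 qHTS titration; 24-48 h compound exposure, 37 degrees C/5% CO2; DMEM, 4% FBS; CellTiter Glo ATP luminescence.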
# [13] = HepG2 cells viability qHTS for Zika virus inhibitors (AID 1347168)
# How it was run: as §1
# [14] = Tertiary RLuc qRT-PCR qHTS assay for Zika virus inhibitors (AID 1347169); also: potency is read from the fitted curve at half-maximal effect; nearly all actives have a fitted effect of over 55% in size
# How it was run: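 Inhibition of ZIKV-RLuc replication in Vero cells, read as Renilla luminescence 1-1.5 hrs after live-cell substrate addition, following 48-72 hrs infection at MOI 1-2 in presence of compound.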
# [15] = ZIKV-mCherry secondary qHTS for Zika virus inhibitors (AID 1347158); also: top concentration of the series differs between compounds
# How it was run: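 Compounds were tested in Vero monkey kidney cells infected with recombinant mCherry-expressing Zika virus at MOI 1 for 48-72 h at 37 °C. Fixed cells were nuclear-stained and imaged, and infection rate was taken as the fraction of mCherry-positive cells.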
# Chain of N-terminal Xaa-Pro-Lys N-methyltransferase 1 (Homo sapiens) (Q9BV86 whole entry, looked up): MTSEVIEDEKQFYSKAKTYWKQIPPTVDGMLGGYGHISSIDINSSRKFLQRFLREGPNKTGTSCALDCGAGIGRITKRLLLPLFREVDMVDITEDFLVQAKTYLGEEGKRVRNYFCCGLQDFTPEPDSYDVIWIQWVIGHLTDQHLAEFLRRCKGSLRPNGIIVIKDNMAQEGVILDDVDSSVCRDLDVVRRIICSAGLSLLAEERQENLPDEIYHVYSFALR
smiles,measurement,setting,value
O=C1NCN(c2ccccc2)C12CCN(CC1COc3ccccc3O1)CC2 (stereo not drawn),Potency,[1],inactive
same,Potency,[2],inactive
CC[C@@H](CO)NC(=O)[C@@H]1C=C2c3cccc4[nH]cc(c34)C[C@H]2N(C)C1,Potency,[1],25.1 µM (active)
same,Potency,[2],23.8 µM (active)
Fc1ccc(C(OCCN2CCN(CCCc3ccccc3)CC2)c2ccc(F)cc2)cc1,Potency,[2],inactive
same,Potency,[3],inactive
CCn1cc(C(=O)O)c(=O)c2ccc(C)nc21,Potency,[1],inactive
Cc1ncc(CNC(=O)N(CCCl)N=O)c(N)n1,Potency,[2],inactive
CCC1(C2=NCCN2)Cc2ccccc2O1 (stereo not drawn),Potency,[1],inactive
same,Potency,[2],inactive
same,Potency,[3],inactive
O=c1[nH]c2ccccc2n1C1CCN(CCCC(c2ccc(F)cc2)c2ccc(F)cc2)CC1,Potency,[1],inactive
same,Potency,[2],inactive
same,Potency,[3],inactive
same,Potency,[4],inactive
same,Potency,[5],inactive
Cc1cccc(C)c1NC1=NCCCS1,Potency,[1],inactive
same,Potency,[2],inactive
same,Potency,[3],inactive
Cc1ccc(S(=O)(=O)N[C@@H](CCCCN)C(=O)CCl)cc1,Potency,[1],56.2 µM (active)
same,Potency,[2],inactive
same,Potency,[3],inactive
O=c1[nH]c2ccccc2n1CCCN1CCC(n2c(=O)[nH]c3cc(Cl)ccc32)CC1,Potency,[1],inactive
same,Potency,[2],inactive
Nc1ccncc1,Potency,[1],inactive
same,Potency,[2],inactive
same,Potency,[3],inactive
CNCC(O)c1ccc(O)cc1 (stereo not drawn),Potency,[1],inactive
same,Potency,[2],inactive
CN(C)[C@@H]1C(=O)C(C(N)=O)=C(O)[C@@]2(O)C(=O)C3=C(O)c4c(O)cccc4[C@@](C)(O)[C@H]3C[C@@H]12,Potency,[3],inactive
same,Potency,[6],inactive
same,Potency,[7],224 µM (active)
same,Potency,[8],inactive
C[C@@H]1[C@@H](C(=O)C[C@H]2O[C@@H]3O[C@]4(C)CC[C@@H]5[C@H](C)CC[C@@H]([C@H]2C)[C@@]35OO4)O[C@@H]2O[C@]3(C)CC[C@H]4[C@H](C)CC[C@@H]1[C@@]24OO3,Potency,[3],inactive
C#CCOC(C(=O)OCCN(C)C)(c1ccccc1)c1ccccc1,Potency,[3],inactive
COC[C@H]1OC(=O)c2coc3c2[C@@]1(C)C1=C(C3=O)C2CCC(=O)[C@@]2(C)C[C@H]1OC(C)=O (stereo partly drawn),Potency,[2],inactive
same,Potency,[4],inactive
same,Potency,[5],inactive
CCCC1CCCCN1 (stereo not drawn),Potency,[3],inactive
Cn1cc(C2=C(c3cn(C4CCN(Cc5ccccn5)CC4)c4ccccc34)C(=O)NC2=O)c2ccccc21,Potency,[3],inactive
N[C@@H](Cc1ccc(N(CCCl)CCCl)cc1)C(=O)O,Potency,[3],inactive
CC(C)NCC(O)c1ccccc1Cl (stereo not drawn),Potency,[3],inactive
O=C(O)c1ccc2[nH]cc(CCCCN3CC=C(c4ccccc4)CC3)c2c1,Potency,[3],inactive
C=C1CC[C@@]2(O)[C@H]3Cc4ccc(O)c5c4[C@@]2(CCN3CC2CC2)[C@H]1O5,Potency,[3],inactive
CNC(=O)N1N=C(c2ccc(N)cc2)c2cc3c(cc2CC1C)OCO3 (stereo not drawn),Potency,[3],inactive
same,Potency,[4],inactive
same,Potency,[5],inactive
FC(F)(F)c1cccc(C2=CCN(CCc3ccc4ccccc4c3)CC2)c1,Potency,[3],inactive
Cc1cc(SCc2sc(-c3ccc(C(F)(F)F)c(F)c3)nc2C)ccc1OCC(=O)O,Potency,[9],17.1 µM (active) and 12.4 µM (active)
same,Potency,[10],19.2 µM (active) and 17.1 µM (active)
same,Potency,[3],7.64 µM (active)
same,Potency,[11],2.21 µM (active)
same,Potency,[4],2.82 µM (active)
same,Potency,[5],1.78 µM (active)
same,Potency,[6],1.75 µM (active) and 1.96 µM (active) and 1.97 µM (active)
same,Potency,[7],39.8 µM (active)
same,Potency,[8],35.5 µM (active)
same,outcome,[12],inactive
same,outcome,[13],inactive
same,Potency,[14],23.4 µM (active)
C=CCN1CC[C@]23c4c5ccc(O)c4O[C@H]2C(=O)CC[C@@]3(O)[C@H]1C5,Potency,[3],inactive
c1ccc2c(c1)Nc1ccccc1S2,Potency,[3],inactive
CC(C)(C)NCC(O)c1cc(Cl)c(N)c(Cl)c1 (stereo not drawn),Potency,[3],inactive
CCOC(=O)C1(c2ccccc2)CCN(CCC(C#N)(c2ccccc2)c2ccccc2)CC1,Potency,[3],inactive
C=C1C[C@@H]2[C@H](CC[C@]3(C)C(=O)CC[C@@H]23)[C@@]2(C)C=CC(=O)C=C12,Potency,[3],inactive
O=P1(NCCCl)OCCCN1CCCl (stereo not drawn),Potency,[3],inactive
CNC(=O)c1ccc(N2C(=S)N(c3ccc(C#N)c(C(F)(F)F)c3)C(=O)C23CCC3)cc1F,Potency,[3],inactive
same,Potency,[4],inactive
same,Potency,[5],inactive
CCN(CC)CCOC(=O)C(O)(c1ccccc1)c1ccccc1,Potency,[3],inactive
COC1(CS(=O)c2ccccc2)CCN(CCc2c[nH]c3ccc(F)cc23)CC1 (stereo not drawn),Potency,[3],inactive
C#CCN(C)[C@H](C)Cc1ccccc1,Potency,[3],inactive
Oc1ccccc1-c1ccccc1,Potency,[3],inactive
O=C(O)C(=O)c1cn(Cc2ccccc2)c2ccc(-c3ccc(OC(F)(F)F)cc3)cc12,Potency,[9],7.84 µM (active)
same,Potency,[10],9.61 µM (active)
same,Potency,[3],6.07 µM (active)
same,Potency,[11],1.24 µM (active) and 1.56 µM (active)
same,outcome,[15],inactive
same,Potency,[4],1.58 µM (active)
same,Potency,[5],2.51 µM (active)
same,Potency,[6],1.24 µM (active) and 1.75 µM (active)
same,Potency,[7],11.2 µM (active)
same,Potency,[8],12.6 µM (active) and 3.16 µM (active)
same,outcome,[12],inactive
same,outcome,[13],inactive
CCCN1CCC[C@@H]2Cc3nc(N)ncc3C[C@H]21,Potency,[3],inactive
CN1CCN(C(=O)O[C@H]2c3nccnc3C(=O)N2c2ccc(Cl)cn2)CC1,Potency,[3],inactive
COC[C@@H](NC(C)=O)C(=O)NCc1ccccc1,Potency,[3],inactive
CCCC(C)(COC(N)=O)COC(=O)NC(C)C (stereo not drawn),Potency,[3],inactive
C=C(C)[C@H]1Cc2c(ccc3c2O[C@@H]2COc4cc(OC)c(OC)cc4[C@@H]2C3=O)O1,Potency,[3],inactive
C[C@]12C/C(=C/O)C(=O)C[C@@H]1CC[C@@H]1[C@@H]2CC[C@@]2(C)[C@H]1CC[C@]2(C)O,Potency,[3],inactive
Clc1cccc(N2CCNCC2)c1,Potency,[3],inactive
CC1=C2C[C@@H]3[C@@H](CC=C4C[C@@H](O)CC[C@@]43C)[C@@H]2CC[C@]12O[C@H]1C[C@H](C)CN[C@H]1[C@H]2C,Potency,[3],inactive
Oc1ccc(Cl)cc1Cc1ccccc1,Potency,[3],inactive
NP(N)(=O)NC(=O)c1ccc(F)cc1,Potency,[3],inactive
CC(C)=CC1C(C(=O)OCc2cccc(Oc3ccccc3)c2)C1(C)C (stereo not drawn),Potency,[3],inactive
N[C@@H]1C[C@H]1c1ccccc1,Potency,[3],inactive
CN(C)CCc1ccc(O)cc1,Potency,[3],inactive
